SMILES strings stand for the structures. Hit rate of the full screen: of about 200,000 compounds, about 720 (0.36%) were called active. Not shown: some 8% with an inconclusive outcome. Calls come from the whole dose curve; as a rule, active = well fitted activation curve with a large enough effect; inconclusive = small, poorly fitted or top-dose-only effect, or effect the other way, or another doubt; inactive = flat fitted curve, though single readings scatter. Some of the results follow.
Potency is the fitted concentration of half-maximal effect.

This assay deals with Lysosomal alpha-glucosidase (Homo sapiens) (UniProt P10253). The assay is described as follows: qHTS Assay for Activators of Human alpha-Glucosidase as a Potential Chaperone Treatment of Pompe Disease. Note: nearly all actives have a fitted effect of over 80% in size. Particulars: purified enzyme, 4-MU-alpha-glucoside fluorescence, 20 min; series mostly up to 76.9 µM. A digest of the protocol: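 Fluorogenic assay, 4 nM enzyme, 400 uM 4-methylumbelliferyl-[…], pH 5.0 citrate/phosphate buffer with 0.005% Tween-20, compounds up to 77 uM, 20 min at room temperature. NaOH/glycine stop, Ex 365/Em 440 nm; AC50 from Hill fits.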
Background: In qHTS, concentration-response curves come from the screen itself.
For `CCCCN1C=C(C(=O)OC)C(c2ccccc2Cl)C(C(=O)OC)=C1`, the Potency is 22.4 µM (active). Take `Cc1cc(=O)oc2c(CN(CC(C)C)CC(C)C)c(O)ccc12`: the Potency was 31.6 µM (active). Turning to `CCOC(=O)C1CCN(C(=O)c2cc3c(=O)n4ccccc4nc3n2C)CC1`, the Potency was 39.8 µM (active).

As to `Cc1ccc2c(c1)c1ncnc(N3CCC4(CC3)OCCO4)c1n2C`, the Potency is 39.8 µM (active).

As for `CCOCCCn1c(=NC(C)=O)c(C#N)cc2c(=O)n3cccc(C)c3nc21`, the Potency was 31.6 µM (active). The value for `CCCCc1cc(=O)oc2c(CN3CCCC3)c(O)ccc12` was 31.6 µM (active). Take `CCOC(=O)c1cc2c(=O)n3ccccc3nc2n(CCOC)c1=NC(=O)c1ccncc1`: the Potency was 31.6 µM (active). As to `C=CCNc1nc(N)c(C(=C(C#N)C#N)c2ccccc2)s1`, the Potency is 35.5 µM (active). As for `CC(=O)/C=C(\C)Nc1ccc(-c2cnc(-c3ccccc3)o2)cc1`, the Potency is 39.8 µM (active). For the molecule `Cc1cc(-c2nc3cccnc3s2)ccc1NS(=O)(=O)c1ccc2c(c1)OCCO2`, the Potency is 35.5 µM (active). The value for `Cc1ccc2nc(-c3ccc(NS(=O)(=O)c4ccc(F)cc4)cc3)sc2c1` was 35.5 µM (active); that for `CCOC(=O)c1cc2c(=O)n3ccccc3nc2n(CC2CCCO2)c1=NC(C)=O` (configuration not stated) was 35.5 µM (active). Regarding `Fc1ccc(C2=NN(c3ccccc3)C(c3ccco3)C2)cc1` (configuration not stated), the Potency is 35.5 µM (active). The value for `COc1cc2c(cc1/C=C/C(=O)O)OC(C)C2` (configuration not stated) was 39.8 µM (active).

In the case of `CCOC(=O)c1sc(-c2ccc(OC)cc2)cc1NC(C)=O`, the Potency was 28.2 µM (active). On to `COC(=O)C1=C(C)NC2=C(C(=O)CC(C)(C)C2)C1c1ccccn1` (configuration not stated), for which the Potency was 35.5 µM (active). As to `CN(C)S(=O)(=O)c1cccc(-c2cn3cccnc3n2)c1`, the Potency was 39.8 µM (active). Turning to `CC1=CN2C(=NC(=O)CC2(C)C(=O)N(CC(=O)NC2CCCC2)c2ccccc2C)C=C1` (configuration not stated), the Potency is 35.5 µM (active). As to `COCCCn1c(=N)c(C(=O)NCC2CCCO2)cc2c(=O)n3cccc(C)c3nc21` (configuration not stated), the Potency is 35.5 µM (active). Regarding `Cc1cc(=O)oc2cc(OC(=O)c3nn(C(C)C)c(=O)c4ccccc34)ccc12`, the Potency is 35.5 µM (active). Turning to `COCCN(CCOC)C(=O)c1cc2c(=O)n3ccccc3nc2s1`, the Potency was 35.5 µM (active).

On to `Cc1cc(=O)oc2cc(NS(=O)(=O)c3ccccc3)ccc12`, for which the Potency is 35.5 µM (active).

Turning to `Cc1cc(=O)oc2cc(NS(=O)(=O)c3ccc(F)cc3)ccc12`, the Potency is 35.5 µM (active).

As for `CCNc1nc(N)c(C(=C(C#N)C#N)c2ccccc2)s1`, the Potency was 35.5 µM (active). On to `Nc1c(C(=O)OCC2CCCO2)c2nc3ccccc3nc2n1C1CCCC1` (configuration not stated), for which the Potency is 39.8 µM (active). Regarding `CC(C)Nc1oc(-c2cccc3ccccc23)nc1C#N`, the Potency was 35.5 µM (active). The value for `Cc1c(C)c2cc(Cl)c(O)c(CN3CCN(C)CC3)c2oc1=O` was 25.1 µM (active); that for `Cc1ccc(-n2c(=O)c(C#N)cc3c(=O)n4ccccc4nc32)cc1` was 25.1 µM (active); that for `Nc1ccc(-c2nc3ccc(-c4nc5ccccc5o4)cc3[nH]2)cc1` was 28.2 µM (active). For `CCNc1nc2nc3ccc(C)cn3c(=O)c2cc1C(=O)NCC1CCCO1` (configuration not stated), the Potency was 35.5 µM (active).

For `CCOc1cc(C2C3=C(CCCC3=O)N(CCC(=O)O)C3=C2C(=O)CCC3)ccc1OS(=O)(=O)c1ccc(C)cc1`, the Potency was 35.5 µM (active). Turning to `COC(=O)C1=CN(CC2CCCO2)C=C(C(=O)OC)C1c1ccccc1C(F)(F)F` (configuration not stated), the Potency is 25.1 µM (active).

Turning to `O=S(=O)(c1ccc(N2CCC(c3ccc(Cl)cc3)=N2)cc1)N(CCO)CCO`, the Potency was 35.5 µM (active). On to `Cc1ccc(-n2c(=O)c(C#N)cc3c(=O)n4cccc(C)c4nc32)cc1`, for which the Potency is 10 µM (active).

As to `C=CCn1cc(-c2ccccc2)cc(C#N)c1=O`, the Potency is 35.5 µM (active). The value for `CCOc1ccc2nc(N3CCOCC3)nc(C)c2c1` was 39.8 µM (active). Consider `Cc1cccn2c(=O)c3cc(C#N)c(=O)n(Cc4cccnc4)c3nc12`, for which the Potency was 3.98 µM (active). Turning to `COc1cccc(-c2ccc(C#N)c(OC(=O)c3ccc(Cl)cc3)n2)c1`, the Potency was 35.5 µM (active). Under `CCOC(=O)CCc1c(C)c(C#N)c2[nH]c3ccccc3n2c1=O` stands 31.6 µM (active). Under `C=CCn1c(N)c(C(=O)OCC(C)C)c2nc3ccccc3nc21` stands 35.5 µM (active); under `Cc1cc(C)c2c(n1)nn1c(NCCCN(C)C)cc(C)nc21`, 39.8 µM (active); under `CCCn1c(=NC(C)=O)c(C(=O)OCC)cc2c(=O)n3ccccc3nc21`, 35.5 µM (active).

Regarding `CCCOc1ccccc1C1C(C(=O)OC)=CN(C(C)C)C=C1C(=O)OC`, the Potency is 39.8 µM (active). As for `Cc1ccc(-c2cc(-c3ccccc3)c(C#N)c(N)n2)o1`, the Potency is 35.5 µM (active). `O=c1oc2ccccc2cc1-c1nc2ccccc2o1`: the Potency was 31.6 µM (active).

Take `COC(=O)C1=CN(CC2CCCO2)C=C(C(=O)OC)C1c1cc(OC)c(OC)c(OC)c1` (configuration not stated): the Potency is 35.5 µM (active).

Regarding `COc1ccccc1[C@@H]1C(c2cccc(Cl)c2)=NN(c2ccc(Br)cc2)[C@H]1C(=O)N1CCOC1=O`, the Potency is 31.6 µM (active).

On to `COCCn1c(=O)[nH]c2cc(C(=O)NC(C)C)ccc2c1=O`, for which the Potency was 35.5 µM (active). On to `COc1ccccc1N=c1oc2cc(O)ccc2cc1C(N)=O`, for which the Potency is 28.2 µM (active).

Consider `O=C(c1cc2c(s1)-c1ccccc1OC2)N1CCCC1`, for which the Potency was 28.2 µM (active). Regarding `CCC(C)NC(=O)CCC(=O)Nc1ccc2nc(N3CC(C)CC(C)C3)cc(C)c2c1` (configuration not stated), the Potency was 31.6 µM (active). In the case of `Cc1c(-c2cccc(NC(=O)c3ccco3)c2)nc2ncccn12`, the Potency is 35.5 µM (active). As to `Cc1cccc(N=c2oc3cc(O)ccc3cc2C(N)=O)c1`, the Potency is 35.5 µM (active). For `Cc1c2c(n3c(nc4ccccc43)c1C#N)N(CCN1CCOCC1)CC2`, the Potency was 5.62 µM (active). Consider `CCC(=O)Nc1c(S(=O)(=O)c2ccccc2)c2nc3ccccc3nc2n1Cc1ccccc1`, for which the Potency is 39.8 µM (active). In the case of `Cc1ccc(C)c(-n2c(=O)c(C#N)cc3c(=O)n4ccccc4nc32)c1`, the Potency is 35.5 µM (active). For the molecule `CC1=C(C#N)C(c2cccnc2)C2=C(CCCC2=O)N1` (configuration not stated), the Potency was 25.1 µM (active). With `COCCCn1c(CCC(=O)O)ccc1-c1ccc(F)cc1`, the Potency is 22.4 µM (active).

For `CC1=CN2C(=NC(=O)CC2(C)C(=O)N(CC(=O)NC2CCCC2)c2cc(C)cc(C)c2)C=C1` (configuration not stated), the Potency is 39.8 µM (active). Regarding `CCC(C)NC(=O)CCC(=O)Nc1ccc2nc(N3CCOCC3)cc(C)c2c1` (configuration not stated), the Potency is 35.5 µM (active). The value for `O=C(O)C1C2C=CC(O2)C1C(=O)NCCCn1ccnc1` (configuration not stated) was 20 µM (active); that for `CCOC(=O)c1cc2c(=O)n3ccccc3nc2n(CCCOC)c1=NC(=O)c1cccnc1` was 35.5 µM (active); that for `COc1ccc(-c2cn3cccnc3n2)cc1F` was 28.2 µM (active).

Regarding `CCOC(=O)c1cnc2sc3c(n2c1=O)CCCC3`, the Potency was 39.8 µM (active).

Take `Nc1c(C(O)(C(F)(F)F)C(F)(F)F)ccc2ccccc12`: the Potency was 35.5 µM (active). Consider `O=[N+]([O-])c1cccc(Nc2c3ccccc3nc3ccccc23)c1`, for which the Potency was 28.2 µM (active).

In the case of `CC1CN(S(=O)(=O)c2cccc(-c3cn4cccnc4n3)c2)CC(C)O1` (configuration not stated), the Potency is 35.5 µM (active). For `CCc1c(C)c2cc(Cl)c(O)c(CN3CCCCC3)c2oc1=O`, the Potency is 31.6 µM (active). Regarding `COC(=O)C1=CN(Cc2cccs2)C=C(C(=O)OC)C1c1cccc(OC)c1OC`, the Potency was 25.1 µM (active). With `COCC(C)OC(=O)c1c(N)n(CC(C)C)c2nc3ccccc3nc12` (configuration not stated), the Potency is 35.5 µM (active). `Cc1cc(=O)oc2cc(OC(=O)c3cncc(Br)c3)ccc12`: the Potency is 17.8 µM (active). For the molecule `CCCC(=O)Oc1ccc2c(C)cc(=O)oc2c1`, the Potency is 35.5 µM (active). For the molecule `Nc1c(Cl)cc(Cl)cc1C(=O)OCC(=O)NC1CC1`, the Potency was 35.5 µM (active). Regarding `COC(=O)C1=CN(C)C=C(C(=O)OC)C1c1ccc(Cl)cc1Cl`, the Potency is 25.1 µM (active). Take `O=c1oc2c(CN3CCCCC3)c(O)ccc2c2c1CCCC2`: the Potency is 35.5 µM (active).

As for `CCC(=O)Oc1ccc2c(C)c(Cl)c(=O)oc2c1`, the Potency is 35.5 µM (active).

Consider `COC(=O)C1=CN(CC2CCCO2)C=C(C(=O)OC)C1c1ccsc1` (configuration not stated), for which the Potency is 35.5 µM (active). Regarding `Nc1nc(N)c2nc(-c3ccccc3)c(N)nc2n1`, the Potency is 39.8 µM (active).

Turning to `Cc1ccc(N(C)S(=O)(=O)c2cccc(C(=O)Oc3ccc4c(C)cc(=O)oc4c3)c2)cc1`, the Potency is 31.6 µM (active).

For the molecule `O=C(c1cc2c(=O)n3ccccc3nc2s1)N1CCN(Cc2ccc3c(c2)OCO3)CC1`, the Potency was 35.5 µM (active).

As to `O=C(O)c1cccc(NC(=O)C2C3C=CC(C3)C2C(=O)O)c1` (configuration not stated), the Potency was 31.6 µM (active).

For `CCCCc1cc(=O)oc2cc(O)ccc12`, the Potency was 35.5 µM (active). For the molecule `N#Cc1c(N)n(CCCN2CCOCC2)c2nc3ccccc3nc12`, the Potency was 35.5 µM (active). The value for `CCOC(=O)/C(C#N)=C/c1cn(CCC(=O)O)nc1-c1ccc(Br)cc1` was “inactive”; that for `CCSc1ccc(-c2nn(-c3ccccc3)cc2/C=C(/C#N)C(=O)NC)cc1` was 25.1 µM (active); that for `CC(=O)c1ccc(-c2nc3ccccc3n2C)o1` was 31.6 µM (active). Take `CCOC(=O)C1=C(C)NC2=C(C(=O)CCC2)C1c1cn(Cc2ccc(Cl)cc2Cl)nc1-c1ccccc1` (configuration not stated): the Potency is 31.6 µM (active). Regarding `O=c1c2ccccc2[nH]c2ccc(F)cc12`, the Potency is 31.6 µM (active). On to `CCOC(=O)c1cc2ccc(OC(=O)c3ccco3)cc2oc1=O`, for which the Potency is 35.5 µM (active). Consider `CCC(=O)Nc1c(OC(=O)CC)ccc2c(C)cc(=O)oc12`, for which the Potency is 35.5 µM (active). Take `CCC(O)CNc1nc(SC)nc2sc3c(c12)CCN(C)C3` (configuration not stated): the Potency was 28.2 µM (active). Under `CSc1nnc(-c2cc3c(s2)-c2ccccc2CC3)o1` stands 35.5 µM (active). Under `CCOP(=O)(OCC)c1nc(/C=C/c2ccccc2)oc1NCc1ccccc1` stands 35.5 µM (active); under `O=C(O)c1cc(-c2ccc(Cl)s2)nc2ccccc12`, 35.5 µM (active). With `Cc1ccc(C)n1-c1nccc(-c2ccco2)n1`, the Potency was 22.4 µM (active).

As to `CCOC(=O)c1oc2ccccc2c1NC(=O)COc1ccc(F)cc1`, the Potency was 35.5 µM (active). As to `COc1cccc(-c2cc3nc(-c4ccccc4)cc(N4CCC5(CC4)OCCO5)n3n2)c1`, the Potency is 39.8 µM (active).

For the origin of these results see PubChem BioAssay AID2242 (National Center for Advancing Translational Sciences (NCATS), 2010).
